From PubChem BioAssay
This is a sample that favours compounds with a hit; in the whole collection about 9.3% have one here.
HCV inh = blocks hepatitis C virus. Huh7.5.1 HCVcc-Cre infection, luciferase reporter, 44 h. Potency, µM (titrated, usually from 41.8 µM), for the others: at the highest dose activity change, negative = inhibition, hits mostly inhibitors. 340,000 compounds, 3.4% hits; also: potency is read from the fitted curve at half-maximal effect
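Reporter virus HCVcc-Cre (~0.5 moi) infects cells exposed to compound; seeding density 1,000 cells/well with 4 h settling beforehand. Luminescence, 15 sec read, taken 44 h post-infection following a 15 min RT substrate incubation.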
FMDV inh = antivirals against foot and mouth disease virus; FMDV antiviral cell-based qHTS; Potency, µM (doses to about 57.9 µM), inactives show at the top dose activity change, negative = inhibition, most hits filed as inhibitors; 410,000 compounds, 1.2% hits; calls by dose curve; tested in HEK293T cells; also: read-out not given here; potency is read from the fitted curve at half-maximal effect; nearly all actives have a fitted effect of over 45% in size
VACV mCherry inh = inhibitors of vaccinia virus infection (mCherry reporter signal) | Vaccinia virus mCherry reporter infection, fluorescence | AID 720579 | 310,000 compounds, 0.63% hits | Potency, µM (series often up to 36.5 µM), inactives show at the highest dose activity change, negative = inhibition, hits mostly inhibitors; calls by dose curve; tested in A549 cells; also: potency is read from the fitted curve at half-maximal effect; nearly all actives have a fitted effect of over 35% in size
HCMV antiviral = blocks human cytomegalovirus replication; HFF cells, HCMV-luciferase reporter, 72 h; active compounds read low; activity change, negative = inhibition, % at 57.5 µM; 410,000 compounds, 4.5% hits; in the data active = activity change below about -60%; inconclusive = no clear call, values can overlap the other calls; inactive = above about -39%
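Human foreskin fibroblasts infected with luciferase-reporter HCMV at MOI 1 PFU/cell, compounds at two doses. Luciferase measured 72 h post infection; normalized to buffer-only basal and Salinomycin (10uM) controls.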
VACV Venus inh = inhibitors of vaccinia virus (Venus reporter); Vaccinia virus Venus reporter expression, fluorescence; Potency, µM (doses to about 36.5 µM), for inactives: at the top dose activity change, negative = inhibition, usual class: inhibitors; 330,000 compounds, 0.46% hits; AID 720580; calls by dose curve; tested in A549 cells; also: potency is read from the fitted curve at half-maximal effect; nearly all actives have a fitted effect of over 30% in size
Sm TGR inh = inhibitors of Schistosoma mansoni thioredoxin glutathione reductase | Q962Y6 | purified TGR, DTNB reduction, TNB absorbance 405 nm | Potency, µM (titrated, usually from 114 µM), for the others: top-dose activity change, negative = inhibition, hits mostly inhibitors | 360,000 compounds, 3% hits | AID 485364; also: potency is read from the fitted curve at half-maximal effect; nearly all actives have a fitted effect of over 60% in size
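Kinetic colorimetric format: TGR-catalysed, NADPH-driven DTNB reduction monitored via TNB absorbance. Enzyme dispensed at 20 nM; compound exposure 15 min at room temperature before reaction start.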
Active calls of the source: *; i = inactive; ? = inconclusive; . = no result shown; + = active, no number; [ ] = another dose, or the depositor's remark. Unless noted, calls follow the shape of the dose curve; as a rule, active = well fitted curve in the direction sought with a large enough effect; inconclusive = small, poorly fitted or top-dose-only effect, or another doubt; inactive = no such curve, though single readings can be large; an effect the other way counts as inactive or inconclusive. % is scaled to controls: 0 for no effect and ±100 for the full control effect.

SMILES	HCV inh	FMDV inh	VACV mCherry inh	HCMV antiviral	VACV Venus inh	Sm TGR inh
O=[N+]([O-])c1ccc2c(c1)ncn2-c1ccccc1	?	-2%	-13%	-70*	-1%	0%
CC(=O)Nc1ccc(NC(=O)C2Cc3c(-c4cccc(F)c4)ccnc3O2)cc1 (stereo not given)	.	-2%	22%	-21	-9%	.
CC12CCC3c4ccc(O)cc4CCC3C1CCC2O (stereo not given)	.	-12%	.	.	.	.
Cc1ccc(CNC(=O)C2CCN(S(=O)(=O)c3ccc4[nH]c(=O)ccc4c3)CC2)cc1	.	-9%	1%	24	-2%	7%
CCc1cc(C(=O)c2ccc(OC)cc2)c(NC(=O)CN2CCCC2)s1	-27%	-12%	.	7	.	?
CN(C(=O)c1ccc(NC(=O)Cc2ccc(NC(=O)C3CCCN(C(=O)CCc4ccccc4)C3)cc2)cc1)C1CC1 (stereo not given)	14µM*	?	?	-86*	?	-9%
CCc1ccc(-c2nc(CN3CCCC(C(=O)N4CCN(c5cc(Cl)ccc5C)CC4)C3)c(C)o2)cc1 (stereo not given)	.	?	?	-86*	?	-9%
N=c1ccn(Cc2ccc(F)cc2)cc1	4µM*	-21%	.	?	.	12%
Cc1ccc(S(=O)(=O)N2CCCCC2)cc1	6%	-15%	.	-27	.	-17%
CCOC(=O)C1=C(NC(=S)NC(=O)c2ccccc2)c2ccccc2CC1C(C)C (stereo not given)	?	0%	?	-77*	-9%	-3%
Cc1ccc(C)c(SCC(=O)c2ccc[nH]2)c1	-6%	-22%	.	-35	.	0%
CCOc1cccc(-c2c(C(=O)N/N=C(\C)c3ccccn3)nnn2-c2nonc2N)c1	11µM*	-9%	.	-69*	.	-5%
Cc1sc2nc(CN3CCOCC3)nc(NS(=O)(=O)c3cc(Cl)ccc3Cl)c2c1C	-10%	17%	.	-106*	.	-10%
CC(C)(C)C(=O)NC(=S)NCc1ccccc1	5%	-2%	i	?	-11%	40µM*
O=C(CN1CCN(c2ccc(O)cc2)CC1)Nc1cc(S(=O)(=O)N2CCCC2)ccc1Cl	?	-4%	.	?	.	?
Cc1cc(C)c2c(CN3CCCCC3)cc(=O)oc2c1	1%	23%	9%	10	0%	34%
CC(C)Oc1ccc(N2C(=O)c3ccccc3C2=O)cc1	8%	60%	i	-19	-16%	5%
COc1ccc(NC(=O)CSc2ccccc2)cc1S(=O)(=O)N1CCOCC1	-12%	26%	-7%	4	-8%	2%
Cc1ccc(CNS(=O)(=O)c2ccc3c(c2)CCN3S(C)(=O)=O)cc1	.	-15%	-3%	8	-4%	4%
O=C(O)CCCCCn1c(O)c(C=C2N=c3ccccc3=N2)sc1=S	11%	-6%	-18%	-80*	-20%	-21%
COc1cccc(/C=C2\SC(=S)N(CCC(=O)N3CCCCC3)C2=O)c1	0%	13%	.	?	.	4%
CCOC(=O)c1c2c3c(c(Cl)ccc3[nH]c1=O)C(=O)c1ccccc1-2	-24%	-20%	-5%	-97*	92%	3%
O=C(Nc1cccc(C(=O)OCc2cc(=O)n3c4c(sc3n2)CCCC4)c1)c1cccc(F)c1	.	-14%	-17%	-74*	-14%	4%
CCc1ccc(-n2c(SCc3ccccc3Cl)nc3[nH]ncc3c2=O)cc1	.	?	-17%	-105*	-20%	0%
O=C(CSc1nnc(-c2ccc(F)cc2)o1)NC1CCCCC1	10%	-1%	.	?	.	6%
SMILES	HCV inh	FMDV inh	VACV mCherry inh	HCMV antiviral	VACV Venus inh	Sm TGR inh
Cn1c(SCC(=O)Nc2nccs2)nnc1C1CC1	11%	13%	-14%	8	-2%	4%
COCCCNCCOc1ccc(C(C)(C)c2ccccc2)cc1	10µM*	-17%	-23%	-25	-19%	-17%
CCOC(=O)N1CCN(C(=O)c2cnn3c(C(F)F)cc(-c4ccc(C)cc4)nc23)CC1	1%	-5%	.	30	?	3%
S=C(NCc1ccco1)Nc1ccccc1	-12%	0%	-11%	-39	-14%	?
O=C(NCc1ccc(F)cc1)c1ccc(CNc2c(N3CCOCC3)c(=O)c2=O)cc1	6%	-2%	-3%	-18	-8%	1%
COc1ccc(CCNC(=O)C2CCN(S(=O)(=O)c3cccc4nonc34)CC2)cc1OC	-16%	?	.	-15	-15%	0%
COc1ccc(NC(=O)N(C)C[C@H]2Oc3c(NC(=O)Nc4ccc(C(F)(F)F)cc4)cccc3C(=O)N([C@H](C)CO)C[C@@H]2C)cc1	6.3µM*	-28%	-16%	13	?	.
NS(=O)(=O)c1ccc(N2CCCC2=O)c([N+](=O)[O-])c1	5%	-1%	i	-18	1%	-4%
COC(=O)c1c(N2C(=O)CC(Sc3ncccc3C(=O)O)C2=O)sc(C)c1C (stereo not given)	27%	-15%	-17%	-3	-10%	20µM*
CC1CCN(c2cc(N(C)CCO)c([N+](=O)[O-])c3nonc23)CC1	-2%	12%	.	-40	.	45µM*
O=c1c2sc3ccccc3c2n(Cc2ccccc2Cl)c(=O)n1Cc1ccccc1	.	-15%	-5%	19	-12%	-1%
CSc1nc2c(c(-c3ccc(O)cc3)c1C#N)CCC2	?	-23%	.	-31	?	-13%
Cc1ccc(S(=O)(=O)CC(C)(O)C(=O)Nc2cccc(C(F)(F)F)c2)cc1 (stereo not given)	2%	13%	.	26	.	1%
CCCCn1c(=O)[nH]c(=O)c2c1nc(-c1cccc(OC)c1)n2C	20%	-8%	-21%	-20	-13%	-10%
CSc1cccc(NC(=S)N(CCCN2CCCC2)Cc2cccn2Cc2ccc(Cl)cc2)c1	?	40µM*	?	?	?	4%
Cn1c(-c2ccccc2)c[n+]2c1-c1ccccc1C2	11µM*	12%	?	?	-18%	0%
CC(C)c1ccc(NC2CCCN(C(=O)c3cnn(C(C)C)c3)C2)cc1 (stereo not given)	?	?	.	7	.	6%
Cc1ccccc1Cn1c2ccccc2c2cnn(CC(=O)NCc3ccccn3)c(=O)c21	-22%	-12%	-12%	0	-13%	2%
Cc1ccc(CN(C)C(=O)c2cc(COc3cccc(C(F)(F)F)c3)on2)o1	-3%	-6%	.	148	.	10µM*
COc1ccc(OCc2cc(C(=O)N3CCCN(C(C)=O)CC3)no2)c(Cl)c1	15%	2%	.	24	.	-21%
CCc1cc(-c2nnn(CCC3COCCO3)c2CC)ccc1-c1cn(Cc2ccccc2)nn1 (stereo not given)	.	?	?	-83*	?	.
